nsP2pro inh – CHIKV nsP2 protease inhibition, primary qHTS; FRET peptide cleavage, nsP2pro, fluorescence 1 h; 31,000 tested, 1.1% active; Q8JUX6; Potency, µM (titrated, usually from 24.9 µM), for inactives: at the highest dose activity change, negative = inhibition, most hits filed as inhibitors; calls by dose curve; also: nearly all actives have a fitted effect of over 60% in size
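Recombinant nsP2pro (150 nM) was preincubated with compound 15 min at room temperature in 10 mM Tris-HCl pH 8.0, 0.01% Tween 20. Peptide 2 FRET substrate (2.5 uM) was then added and fluorescence read after 1 h. Seven-point series, up to 25 uM.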
* hit, by the source's call; i = inactive; ! = not confirmed by another sample; [ ] = another dose, or the depositor's remark. Shown is part of a subset that was picked to be rich in hits. % is scaled to controls: 0 for no effect and ±100 for the full control effect; potency is read from the fitted curve at half-maximal effect.

SMILES	nsP2pro inh
CN[C@H]1C[C@@H](N)[C@H](O)[C@@H](O[C@@H]2O[C@H](CO)[C@H](O)[C@@H]3OC4(O[C@H]23)O[C@H]([C@@H](N)CO)[C@H](O)[C@H](O)[C@H]4O)[C@@H]1O (stereo partly specified)	31%
CC(=O)N1CCOc2ccc(CCC(=O)N3CCN(C4CCCCC4)CC3)cc2C1	i
Cc1cc(OCC(O)CN2CCN(c3cccc(Cl)c3)CC2)ccc1Cl (stereo unspecified)	11µM*
COc1ccc(Cl)cc1C(=O)Nc1ccc(-c2nnc3n2CCCCC3)cc1	-2%
O=C(CCC1CCCC1)Nc1ccc(-c2nnc3n2CCCC3)cc1	5%
O=C(NCc1ccnc2[nH]ccc12)c1ccc(Cl)cc1	14µM*
CCN(CC)C(=O)N[C@@H]1C=C2c3cccc4[nH]cc(c34)C[C@@H]2N(C)C1	12µM*
N[C@H](Cc1ccccc1)C(=O)Nc1ccc(Cl)cc1C(=O)c1ccc[nH]1	i
C=C(C)C(=O)OC1[C@@H]2C(=C)C(=O)O[C@@H]2C[C@@H](C)[C@@H]2C=CC(=O)[C@@]12C (stereo partly specified)	-7%
COc1ccc(C(=O)n2nc(-c3ccco3)nc2NCc2cccs2)cc1OC	13µM*
CN1CCN(c2cnc3c(O)ccc(C(=O)O)c3c2)CC1	i
CC1=C(C(=O)Nc2ccon2)C(c2nn(C)cc2Cl)N=C(Nc2nc3ccccc3o2)N1 (stereo unspecified)	i
NCc1ccccc1CC(=O)N[C@@H]1C(=O)N2C(C(=O)O)=C(CSc3nnnn3CC(=O)O)CS[C@H]12	12µM*
O=C(NCc1c[nH]c2ncccc12)c1ccccc1Cl	4%[39.2 µM]
CN1CCCC2(C1)CN(C)c1ccc(C(=O)NCC3CCCCC3)cc12 (stereo unspecified)	i
CC1=C(C(=O)O)/C(=C\CO[C@@H]2O[C@H](CO)[C@@H](O)[C@H](O)[C@H]2O)C(OC(=O)/C=C\c2ccc(O)cc2)C1 (stereo partly specified)	0.024µM*
CC1CC(=O)C2=C(O1)OC1(C)CCC3C(C)(C)C=CC(=O)C3(C)C1C2 (stereo unspecified)	81%
CNC1CCC(N(Cc2ccc(OC)c(-c3ccc(C#N)cc3)c2)C(=O)c2sc3ccccc3c2Cl)CC1 (stereo unspecified)	i
O=C(O)Cc1cc(I)c(Oc2ccc(O)c(I)c2)c(I)c1	22%
C[C@@]1(F)[C@H](O)[C@@H](CO)O[C@H]1n1ccc(=O)[nH]c1=O	-19%
CCOc1ccc(C(=O)Nc2ccc(-c3nnc4n3CCCCC4)cc2)cc1OCC	10µM*
Nc1nc(NCc2ccc(-c3cccnc3)cc2)c2ccccc2n1	4%
Cc1cc(=O)oc2c3c(ccc12)OCN(Cc1ccccc1Cl)C3	32%
Cc1ccc(C2(O)CCN(CCCC(=O)c3ccc(F)cc3)CC2)cc1	-10%
O=[N+]([O-])c1ccc(O/N=[N+](\[O-])N2CCN(c3ncccn3)CC2)c([N+](=O)[O-])c1	-25%
SMILES	nsP2pro inh
CCOC(=O)C1CCN(C(=O)C2(NC(=O)Nc3ccccc3Cl)CCC2)CC1	4%
Cc1cc(N[S+](=O)([O-])c2ccc(NC(=O)Cc3ccc(F)c(F)c3)cc2)no1	-1%
CCCC(=O)O[C@H]1CN2CC[C@H](O)[C@@H]2[C@@H](O)[C@@H]1O	-9%
O=C(O)c1ccc(O)c2ncc(N3CCCCC3CCc3ccccn3)cc12 (stereo unspecified)	i
CCOC(=O)C1CCN(C(=O)CNC(=O)Nc2ccccc2Cl)CC1	-9%
CCN1CCOC(=O)C1CC(=O)Nc1ccccc1C(F)(F)F (stereo unspecified)	11µM*
O[C@@H]1CO[C@H]2[C@@H]1OC[C@@H]2n1nnnc1SCc1ccco1	11µM*
COc1cc(CN(CCN)C(=O)c2cccs2)ccc1OCc1ccccc1	24%
Cc1ccc(S(=O)(=O)NC[C@H]2OC[C@@H](NCc3ccc(S(C)(=O)=O)cc3)[C@@H]2O)cc1	-8%
CC(=C(CCOC(=O)C(C)C)SSC(CCOC(=O)C(C)C)=C(C)N(C=O)Cc1cnc(C)nc1N)N(C=O)Cc1cnc(C)nc1N	11µM*
O=C1O[C@@H]2CN(c3ncccn3)C[C@@H]2N1CCc1ccc(F)cc1	i
O=C1CCCC2=C1C(c1cccnc1Br)N=C(Nc1nc3ccccc3o1)N2 (stereo unspecified)	i
COc1ccc(C2Nc3ccccc3C(=O)N2Cc2ccc(C(F)(F)F)o2)cc1COc1c(C)cccc1C (stereo unspecified)	1%
COC(C)(C)CCn1nc(Nc2c(C)cccc2C)c2cnc(Nc3ccc(OCCN4CCCC4)c(F)c3)nc21	112%
CCC(CC)O[C@@H]1C=C(C(=O)O)C[C@H](N)[C@H]1NC(C)=O	9%
CC(=O)O[C@H]1CC(C)(C)CC2[C@]13CO[C@@]21CCC2[C@@]4(C)CC[C@H](O[C@@H]5OC[C@H](O[C@@H]6O[C@H](CO)[C@@H](O)[C@H](O)[C@H]6O[C@@H]6OC[C@@H](O[C@@H]7O[C@H](CO)[C@@H](O)[C@H](O)[C@H]7O)[C@H](O)[C@H]6O)[C@H](O)[C@H]5O[C@@H]5O[C@H](CO)[C@@H](O)[C@H](O)[C@H]5O)[C@@](C)(CO)C4CC[C@@]2(C)[C@]1(C)C[C@H]3O (stereo partly specified)	10%[5.1 µM]
O=S(=O)(O)c1ccccc1	-1%
COc1ccccc1-c1cc([C@H]2CN3CC[C@H]2C[C@@H]3COC(=O)NC2CCCCC2)nc(C)n1	10µM*
COc1ccc(-c2ccc3nc(-c4ccc(F)c(F)c4)oc3c2)c(OC)c1OC	-1%
c1cncc(-c2ccc3ncnc(NCc4cccs4)c3c2)c1	i
O=C(Nc1ccc(-n2cncn2)c(F)c1)Nc1nnc(-c2ccncc2)s1	-1%

Source: PubChem
